According to PubChem BioAssay AID1619 (SRMLSC, 2009):
Values joined by “and” are separate entries in the source; they are usually repeats but may differ in a detail not shown here. Equal values may be shown once. Screen size: about 220,000 compounds; about 830 (0.38%) were called active.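 Rule for the calls: active = compound inhibiting the enzyme by more than half at any dose during confirmatory dose-response retesting; inconclusive = strong single-dose inhibitors picked by rank but not retested; inactive = the rest.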 A selection follows. Results with a measured potency or affinity are listed apart.

Each compound was assayed against Leucine aminopeptidase (Plasmodium falciparum (isolate 3D7)) (UniProt Q8IL11) (assay: P. falciparum M17LAP inhibitors, primary screen, biochemical, fluorogenic H-Leu-NHMec substrate, 1536-well (AID 1619;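 note: plate controls were full reaction with DMSO carrier for no effect and no enzyme background for full effect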)). Conditions: recombinant M17LAP, H-Leu-NHMec fluorogenic kinetic assay; at 30 µM; active compounds read high.
Sequence of Leucine aminopeptidase (Plasmodium falciparum (isolate 3D7)) (Q8IL11 whole entry, looked up): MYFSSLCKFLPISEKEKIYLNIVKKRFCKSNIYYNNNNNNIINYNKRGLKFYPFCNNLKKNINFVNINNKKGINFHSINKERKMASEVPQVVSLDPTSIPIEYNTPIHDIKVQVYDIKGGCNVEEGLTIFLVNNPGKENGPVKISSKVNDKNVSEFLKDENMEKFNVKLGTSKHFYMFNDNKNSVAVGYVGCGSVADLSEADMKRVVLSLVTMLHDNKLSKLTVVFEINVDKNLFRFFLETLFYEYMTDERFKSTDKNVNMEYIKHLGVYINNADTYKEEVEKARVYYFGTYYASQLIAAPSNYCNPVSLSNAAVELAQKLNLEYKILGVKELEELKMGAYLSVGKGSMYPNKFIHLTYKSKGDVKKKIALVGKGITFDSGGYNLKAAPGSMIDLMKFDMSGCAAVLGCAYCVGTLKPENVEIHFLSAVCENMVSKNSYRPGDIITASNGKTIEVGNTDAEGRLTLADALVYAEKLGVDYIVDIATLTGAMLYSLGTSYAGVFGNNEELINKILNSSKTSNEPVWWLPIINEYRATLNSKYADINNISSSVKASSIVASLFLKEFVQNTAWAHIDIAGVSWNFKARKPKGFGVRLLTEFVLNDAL

inhibition, inactive:
Cc1cc(NS(=O)(=O)c2ccc(NC(=O)c3ccc(Br)o3)cc2)nc(C)n1 4.58%, N/C(=N\OC(=O)CCC1CCCC1)c1ccccn1 7.09%, CCOn1c(-n2nc(C)cc2C)nc2ccccc2c1=O -1.28%, Cc1ccc(-c2noc(CCC(=O)NCC3CCN(Cc4cccc(C)c4)CC3)n2)cc1 -0.25%, COc1cc(/C=C2/NC(=O)N(Cc3ccccc3F)C2=O)ccc1Oc1ccc([N+](=O)[O-])cn1 -10.8%, COc1cccc(CN2CCN(C3CCN(c4ccccc4F)CC3)CC2CCO)c1 (stereo not drawn) 3.43%, CCOc1ccc(OCC(=O)Nc2ccc(OC)cc2[N+](=O)[O-])cc1 -4.57%, COc1ccc(NC(=O)CSc2ccccn2)c([N+](=O)[O-])c1 4.06%, COc1ccc(NC(=O)CSc2nncn2C)c([N+](=O)[O-])c1 41.3%, CCOc1ccc(NC(=O)COc2ccccc2)c([N+](=O)[O-])c1 4.93%, CCOc1ccc(NC(=O)Cc2cccc3ccccc23)c([N+](=O)[O-])c1 33.7%, COc1ccc(NC(=O)CSc2ccccc2)c([N+](=O)[O-])c1 13%, CCCc1cc(=O)oc2cc(OCC(=O)Nc3cc(C)on3)ccc12 -41.2%, CCNS(=O)(=O)c1ccc2c(c1)n(C)c(=O)n2C 6.77%, [O-]/C(=C(\C(=S)Nc1ccccc1F)[n+]1ccccc1)c1ccc(-c2ccccc2)cc1 -0.96%, CCc1ccc(N(C(=O)c2snc(C(N)=O)c2N)C(C(=O)NCC2CCCO2)c2cccs2)cc1 (stereo not drawn) -0.4%, Cn1ncc([N+](=O)[O-])c1C(=O)Nc1nc2ccccc2n1CCN1CCCCC1 48.4%, Cc1ccc(NC(=O)COC(=O)Cc2ccsc2)cc1S(=O)(=O)N(C)C 3.8%, CCOC(=O)c1ccc(NC(=O)Cn2nnc(-c3ccccc3F)n2)cc1 -13.6%, CCOC(=O)c1cc(=O)n2nc(-c3ccc(C)cc3)nc2s1 10.8%, CC(C)Cn1c(N)c(C(=O)COC(=O)c2cc(F)cc(F)c2)c(=O)n(C)c1=O 3.99%, CCOc1ccc(C2/C(=C(\O)c3ccc(OC)c(OC)c3)C(=O)C(=O)N2c2cc(C)on2)cc1OC (stereo not drawn) 25.9%, CCOc1cccc(-c2cc(C(=O)NN)[nH]n2)c1 3.47%, C=CCn1c(-c2cccc(OCC)c2)n[nH]c1=S -4.71%, Cc1ccc(C(=O)NC2CCCCNC2=O)cc1C (stereo not drawn) 4.43%, Cc1ccc(Cl)cc1NC(=O)N(C)CCO -0.32%, O=C(Cn1cc(C(=S)N2CCOCC2)c2ccccc21)N1CCOCC1 1.74%, O=C(O)Cn1cc(/C=C2/SC(=O)N(CC(=O)N3CCCCCC3)C2=O)c2ccccc21 36.6%, O=C(O)Cn1cc(C(=S)N2CCOCC2)c2ccccc21 4.61%, O=Cc1cn(CC(=O)N2CCOCC2)c2ccccc12 13.4%, O=C(NCc1ccccc1C(F)(F)F)C1CC(c2ccc(C(F)(F)F)cc2)=NO1 (stereo not drawn) -1.15%, Cc1ccc(CNC(=O)c2ccc3c(=O)n4c(-c5ccc(C)cc5)csc4nc3c2)cc1 4.76%, COC(=O)c1c(C)[nH]c(C(=O)NCc2ccco2)c1C -0.45%, CCC(=O)N(Cc1cc(=O)[nH]c2ccccc12)c1cccc(C)c1 -6.5%, Cc1ccc(-c2cc3nc(-c4ccccc4)cc(N4CCOCC4)n3n2)cc1 -15.5%, CC(C)Cc1ccc(-c2cc(=O)[nH][nH]2)cc1 3.83%, O=c1[nH]c(-c2ccc(Cl)cc2)cs1 -0.58%, O=c1cc(-c2ccc(Br)cc2)[nH][nH]1 6.69%, O=c1cc(-c2ccc(C3CCCCC3)cc2)[nH][nH]1 1.14%, O=c1c(O[C@@H]2O[C@H](CO)[C@H](O)[C@H](O)[C@H]2O)c(-c2ccc(O)c(O)c2)oc2cc(O)cc(O)c12 -6.93%, O=c1c(OC2OC(CO)C(O)C(O)C2O)c(-c2ccc(O)c(O)c2)oc2cc(O)cc(O)c12 (stereo not drawn) 31%, O=C(c1ccc(Br)cc1)N(C1=NCCCCS1)c1ccccc1 -5.89%, CC(Oc1ccc(NC(=O)c2ccco2)cc1)C(=O)N1c2ccccc2CC1C (stereo not drawn) -7.91%, CCOC(=O)c1c(N)c2cc([N+](=O)[O-])cnc2n1C -0.26%, CCc1nnc(NC(=O)CSc2nnc(-c3ccco3)o2)s1 4.71%, O=C(CSc1nnc(-c2ccc(S(=O)(=O)N3CCCC3)cc2)o1)NCC1CCCO1 (stereo not drawn) -1.86%, O=C(NCC1CCCO1)c1ccc(NS(=O)(=O)c2ccccc2)cc1 (stereo not drawn) -3.12%, COC(=O)CSc1nnc(-c2ccc(NS(=O)(=O)c3ccccc3)cc2)o1 55.1%, Cc1cc(NC(=O)Nc2ccc(C)c(C)c2)no1 1.89%, O=C1c2cccc3c([N+](=O)[O-])ccc(c23)C(=O)N1CCc1ccccn1 3.49%, Cc1cccc(OCCOC(=O)C2CCN(S(=O)(=O)c3cccs3)CC2)c1 -6.82%, COc1ccc(C(C)NC(=O)c2cccc([N+](=O)[O-])c2)cc1OC (stereo not drawn) 1.09%, COc1ccc(NC(=S)N/C(=N/S(=O)(=O)c2ccc(C)cc2)c2ccccc2)cc1 -2.37%, CCOC(=O)c1cn(Cc2ccccc2)nn1 -4.7%, OC1(c2ccccc2)CCN(Cc2ccccc2)CC1 11.4%, Cc1ccc(-n2cc(CN3CCN(C(=O)c4ncn[nH]4)CC3)c(-c3ccc(F)cc3)n2)cc1 5.18%, CCCOc1ccc(N2C(=O)CC(SCCc3nc4ccccc4[nH]3)C2=O)cc1 (stereo not drawn) 0.77%, COC(=O)c1ccc(N2C(=O)CC(SCCN)C2=O)cc1 (stereo not drawn) 6.69%, CCOc1ccc(N2C(=O)CC(SCC(=O)O)C2=O)cc1 (stereo not drawn) 11.6%, CCCOc1ccc(N2C(=O)CC(SCc3nc4ccccc4[nH]3)C2=O)cc1 (stereo not drawn) 9.24%, O=c1[nH]c2cccnc2n1-c1cccc([N+](=O)[O-])c1 -2.76%, Fc1ccc(OCc2nc(-c3cccs3)no2)cc1 -5.15%, O=C(Cn1cnc2c(cnn2-c2ccc(Cl)cc2)c1=O)NCC1CCCO1 (stereo not drawn) 8.72%, COc1ccc(C2CC(=O)C=C(NCc3ccc4c(c3)OCO4)C2)cc1 (stereo not drawn) 8.48%, CCN(CC)c1nc(C)c(C(C)=O)cc1C#N 3.26%, COc1ccccc1N1CCN(S(=O)(=O)Cc2ccccc2Cl)CC1 3.75%, COc1ccc(NC(=O)C(c2ccc(C)cc2)N(C)C(=O)c2cnccn2)cc1 (stereo not drawn) 1.36%, C/C(=N\NC(=O)CCc1c(C)n[nH]c1C)c1ccc([N+](=O)[O-])cc1 6.88%, C/C(=N\NC(=O)CNc1ccccc1)c1ccccc1 -12.8%, C/C(=N\NC(=O)CC1N=C(Cc2ccccc2)NNC1=O)c1ccccc1 (stereo not drawn) 1.8%, C/C(=N/NC(=O)CC(=O)N/N=C(\C)c1ccc([N+](=O)[O-])cc1)c1ccc([N+](=O)[O-])cc1 9.49%, Cc1ccc(S(=O)(=O)/N=C(\N)Nc2nc(C)c3cc(C)c(C)cc3n2)cc1 6.15%, O=C(CCSc1ccccc1)Nc1ccc(OCc2ccccc2)cc1 3.34%, COc1ccc(-c2nnc(SCC(=O)N/N=C/c3ccccc3C(=O)O)n2-c2ccccc2)cc1 -3.16%, N#C/C(=C/c1ccc(OCc2ccc(C(=O)O)cc2)c(Br)c1)c1cccc(F)c1 7.71%, COc1cc(/C=C(/C#N)c2ccc(F)cc2)ccc1OCc1ccc(C(=O)O)o1 34.9%, COc1cc(/C=C(/C#N)c2nc3ccccc3[nH]2)ccc1OCc1ccc(C(=O)O)o1 -33.5%, COC(=O)c1ccc(COc2ccc(/C=C(\C#N)c3nc4ccccc4[nH]3)cc2OC)o1 -3.19%, COc1ccc(NC(=O)COC(=O)Cc2c(F)cccc2Cl)cc1 5.4%, COc1ccc(NC(=O)Cc2c(F)cccc2Cl)c(OC)c1 -1.9%, COC(=O)CSc1nc(NC#N)nc(NC(C)(C)C)n1 4.9%, COc1ccc(-c2cc(C)nc(SCc3cccc(C(=O)O)c3)n2)cc1 38.6%, Cn1sc(NC(=O)c2ccccc2Cl)nc1=O -13.2%, O=C(Nc1nc2ccccc2s1)c1ccccc1 0.27%, Cn1sc(NC(=O)c2ccc(Cl)cc2)nc1=O 0.57%, O=C(Nc1nc(=O)n(C(=O)c2cccc(C(F)(F)F)c2)s1)c1ccccc1 22.5%, Cc1ccc(C(=O)Nc2nc(=O)n(C)s2)cc1 4.51%, Cn1sc(NC(=O)c2cccc(Cl)c2)nc1=O 12.3%, Cc1ccc(C(=O)Nc2nc(=O)n(C(=O)c3ccccc3C)s2)cc1 31.9%, Cc1ccc(C(=O)Nc2nc(=O)[nH]s2)cc1 -1.57% and 13.4%, CCN(CC)CCCN1C(=O)CSC1c1ccc2c(c1)OCO2 (stereo not drawn) 20.1%, O=C(NNC(=O)c1ccc(Br)o1)c1ccc(NC(=O)c2ccccc2)cc1 -6.75%, COCCCN(C(=S)NC(=O)c1ccc(C(C)(C)C)cc1)c1c(N)n(Cc2ccccc2)c(=O)[nH]c1=O 16.9%
